# Data from PubChem BioAssay (Tox21).
# Records with an inconclusive call do not appear. A number with no mark means an inactive call. Active and inactive are the calls of the source. Calls follow the shape of the dose curve; as a rule, active = well fitted activation curve with a large enough effect in the repeat runs; inconclusive = weak or mixed curves; inactive = no such curve, though single readings can be large or run the other way. Non-standard residues stand in square brackets, D forms with d. Residues, ends and D or L forms follow the SMILES beside them. Orn = NCCC[C@H](N)C(=O)O
# Experiment: qHTS assay for small molecules that induce genotoxicity in human embryonic kidney cells expressing luciferase-tagged ATAD5 (AID 651632); also: nearly all actives have a fitted effect of over 15% in size
# Conditions: HEK293T ATAD5-luciferase induction, 16 h; series mostly up to 83.3 µM; activation: at the top concentration
# Description: U.S. Tox21 Program National Center for Advancing Translational Sciences [NCATS] NIH Chemical Genomics Center [NCGC] U.S. Environmental Protection Agency [EPA] National Institutes of Environmental Health Sciences [NIEHS] National Toxicology Program [NTP] U.S. Food and Drug Administration [FDA] Tox21 Assay Overview: As cancer cells divide rapidly and during every cell division they need to duplicate their genome by DNA replication. The failure to do so results in the cancer cell death. Based on this concept, many chemotherapeutic agents were developed but have limitations such as low efficacy and severe side effects etc. A new cell based assay was developed to find the compounds that effectively block DNA replication either by directly damaging DNA or by inhibiting other cellular mechanisms. Enhanced Level of Genome Instability Gene 1 (ELG1; human ATAD5) protein levels increase in response to various types of DNA damage. Using a luciferase reporter-gene tagged with ATAD5, a cell-based assay [developed by Kyungjae Myung, NHGRI, NIH] was used to measure the induction of ATAD5 in human embryonic kidney cells (HEK293T). So, increase in luciferase activity can be used to identify the compounds that cause genetic stress.
# Tox21 Assay Protocol Summary: For genotoxicity screening, 2,000 cells in 5 uL/well were dispensed into white, solid-bottom 1536-well plates using a Multidrop Combi (Thermo Scientific) dispenser. Following transfer of 23 nL compound or DMSO vehicle by a pin tool, the plates were incubated 16 hr at 37C and 5% CO2. 5 ul Amplite (AAT Bioquest, Inc.) was then added to each plate and following 30 min incubation at room temperature, luciferase activity was quantified on a ViewLux CCD-based plate reader.
# % is scaled to controls: 0 for no effect and ±100 for the full control effect; potency is read from the fitted curve at half-maximal effect.
Structure (SMILES),activation,Potency
CN1CCN(c2ccccc2/C=C2\SCCN(c3ccc(Cl)c(Cl)c3)C2=O)CC1,-7.6%,
N[C@H](C(=O)O)[C@@H]1CC(Cl)=NO1,-2.7%,
CC(C)c1ncc([N+](=O)[O-])n1C,1.88%,
O=C(Nc1ccccc1)c1cc(Cl)ccc1O,-3.48%,
CCOc1ccc(S(=O)(=O)O)c2cccnc12,1.81%,
NC(N)=NCCCCN=C(N)N,2.45%,
Nc1cc(Cl)c(NC2=NCCN2)c(Cl)c1,1.18%,
O=C(N[C@H](CO)[C@H](O)c1ccc([N+](=O)[O-])cc1)C(Cl)Cl,,inactive
CC(C)(COP(=O)(O)OP(=O)(O)OC[C@H]1O[C@@H](n2cnc3c(N)ncnc32)[C@H](O)[C@@H]1OP(=O)(O)O)C(O)C(=O)NCCC(=O)NCCS (stereo not given in full),3.02%,
CO/N=C(\C(=O)N[C@@H]1C(=O)N2C(C(=O)[O-])=C(C[n+]3ccc(N)n3CCO)CS[C@H]12)c1csc(N)n1,-0.881%,
NC(=O)[C@@H]1C[C@]2(NC(=O)NC2=O)c2cc(F)ccc2O1,-1.18%,
CC(=O)[C@]1(O)Cc2c(O)c3c(c(O)c2[C@@H](O[C@H]2C[C@H](N)[C@H](O)[C@H](C)O2)C1)C(=O)c1ccccc1C3=O,,0.841 µM (active)
O=C(O)/C=C/C(=O)Nc1ccc(S(=O)(=O)Nc2nccs2)cc1,-2.17%,
CC(C)C[C@@H]1NC(=O)[C@H](CCCN)NC(=O)[C@H](C(C)C)NC(=O)[C@@H]2CCCN2C(=O)[C@@H](Cc2ccccc2)NC(=O)[C@H](CC(C)C)NC(=O)[C@H](CCCN)NC(=O)[C@H](C(C)C)NC(=O)[C@@H]2CCCN2C(=O)[C@@H](Cc2ccccc2)NC1=O (cyclo(V[Orn]L[dF]PV[Orn]L[dF]P)),-21.6%,
C[C@]12O[C@H](C[C@]1(O)CO)n1c3ccccc3c3c4c(c5c6ccccc6n2c5c31)CNC4=O,-19.5%,
O=C(O)C[C@H](O)C[C@H](O)/C=C/c1c(C2CC2)nc2ccccc2c1-c1ccc(F)cc1,1.99%,
O=C1CC[C@@H](C(=O)N[C@H]2C[C@@H]2c2ccccc2)N1,2.51%,
C[C@H](NCCc1ccc(O)cc1)[C@H](O)c1ccc(O)cc1,2.24%,
NCC(O)CC(=O)O (stereo not given),1.41%,
CC[C@@H](C(=O)[C@@H](C)[C@@H](O)[C@H](C)CCc1ccc(C)c(O)c1C(=O)O)[C@H]1O[C@](CC)([C@H]2CC[C@](O)(CC)[C@H](C)O2)C[C@@H]1C,-20.7%,

Structure (SMILES),activation,Potency
C(=C\c1ccncc1)/c1ccccc1,,23.7 µM (active)
N#Cc1c(N(CC(=O)O)CC(=O)O)sc(C(=O)O)c1CC(=O)O,-0.569%,
CO/N=C(\C(=O)N[C@@H]1C(=O)N2C(C(=O)O)=C(CSc3nc(C)c(CC(=O)O)s3)CS[C@H]12)c1csc(N)n1,1.76%,
O=C(Cn1cnnn1)N[C@@H]1C(=O)N2C(C(=O)O)=C(CSc3nncs3)CS[C@H]12,,inactive
CC(C)=CCC/C(C)=C/CC/C(C)=C/CC/C=C(\C)CC/C=C(\C)CCC=C(C)C,,inactive
c1ccc2cc3c4ccccc4c4ccccc4c3cc2c1,6.57% [at 95.3 µM],
Cc1cc(-c2ccc(N=Nc3ccc4c(S(=O)(=O)O)cc(S(=O)(=O)O)c(N)c4c3O)c(C)c2)ccc1N=Nc1ccc2c(S(=O)(=O)O)cc(S(=O)(=O)O)c(N)c2c1O,,inactive
COc1ccc(/C=N/NC(=O)c2ccncc2)c(C(=O)O)c1OC,1.81%,
CC(C)OC(=O)Nc1ccc2nc(-c3cscn3)[nH]c2c1,,10.6 µM (active)
C=N[C@@H](C(=O)N[C@@H]1C(=O)N2[C@@H]1SC(C)(C)[C@@H]2C(=O)O)c1ccccc1,1.11%,
CO[C@H]1C[C@@H]2CC[C@@H](C)[C@@](O)(O2)C(=O)C(=O)N2CCCC[C@H]2C(=O)O[C@H]([C@H](C)C[C@@H]2CC[C@@H](O)[C@H](OC)C2)CC(=O)[C@H](C)C=C(C)[C@@H](O)[C@@H](OC)C(=O)[C@H](C)C[C@H](C)/C=C/C=CC=C1C,,inactive
Nc1c(CC(=O)O)cccc1C(=O)c1ccccc1,,inactive
O=C(O)[C@H]1CN(C/C=C/P(=O)(O)O)CCN1,-0.882%,
CC[C@H]1OC(=O)C[C@@H](O)[C@H](C)[C@@H](O[C@@H]2O[C@H](C)[C@@H](O)[C@H](N(C)C)[C@H]2O)[C@@H](CCN2C[C@H](C)C[C@H](C)C2)C[C@@H](C)C(=O)/C=C/C(C)=C/[C@@H]1CO[C@@H]1O[C@H](C)[C@@H](O)[C@@H](OC)[C@H]1OC,3.62%,
COC1[C@@H](O[C@@H]2O[C@H](C)[C@@H](O[C@H]3C[C@@](C)(O)[C@H](OC(=O)CC(C)C)[C@H](C)O3)[C@H](N(C)C)[C@H]2O)[C@@H](CC=O)C[C@@H](C)[C@@H](O)/C=C/C=C/C[C@@H](C)OC(=O)C[C@H]1OC(C)=O (stereo not given in full),-0.207% [at 39.1 µM],
O=C(CCN1CCC(c2ccccc2)C1)c1ccc2c(c1)OCCO2 (stereo not given),2.73%,
CN1C(C(=O)Nc2ccccn2)C(=O)c2sc(Cl)cc2S1(=O)=O (stereo not given),-4.04%,
Cc1onc(-c2c(F)cccc2Cl)c1C(=O)N[C@@H]1C(=O)N2[C@@H]1SC(C)(C)[C@@H]2C(=O)O,,inactive
FC(F)(F)C(F)(F)C(F)(F)C(F)(F)C(F)(F)F,1.41%,
CCc1cn([C@H]2C[C@H](O)[C@@H](CO)O2)c(=O)[nH]c1=O,-2.29%,
